The values below come from PubChem BioAssay (Tox21).

Each structure is given as a SMILES string. Values joined by “and” are separate entries in the source; they are usually repeats but may differ in a detail not shown here. Identical values can stand only once. Inconclusive results are not listed. More than one record can exist for a structure, and the calls need not agree. Active and inactive are the calls of the source. Unless noted, calls follow the shape of the dose curve; as a rule, active = well fitted curve in the direction sought with a large enough effect in the repeat runs; inconclusive = weak or mixed curves; inactive = no such curve, though single readings can be large; an effect the other way counts as inactive or inconclusive.

Assay [1] is described as follows: qHTS assay for small molecules that induce genotoxicity in human embryonic kidney cells expressing luciferase-tagged ATAD5 (AID 651632). Also: nearly all actives have a fitted effect of over 15% in size. As to conditions: HEK293T ATAD5-luciferase induction, 16 h; series mostly up to 83.3 µM. A digest of the protocol: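 Test compounds were delivered by pin tool onto HEK293T reporter cells (2,000/well) expressing ATAD5 fused to luciferase. After 16 hr at 37C, 5% CO2, Amplite was added for 30 min at room temperature and luminescence was measured.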
(qHTS replaces the single test concentration by a dilution series.)

A short description of assay [2]: qHTS assay for small molecule agonists of the p53 signaling pathway - cell viability (AID 651633; calls by dose curve;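 also: p53RE-bla HCT reporter cells with a stable beta-lactamase p53 reporter; nearly all actives have a fitted effect of over 30% in size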). The following applies: p53RE-bla HCT-116 viability, ATP luminescence, 16 h; series mostly up to 83.3 µM. A digest of the protocol:
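p53RE-bla cells were treated with compound for 16 hours at 37 C. Cytotoxicity was then measured as CellTiter-Glo luminescence after 30 min at room temperature.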

The nature of assay [3]: qHTS assay for small molecules that induce genotoxicity in human embryonic kidney cells expressing luciferase-tagged ATAD5 - cell viability (AID 651634; calls by dose curve; also: nearly all actives have a fitted effect of over 25% in size). As to conditions: HEK293T ATAD5-luc cells viability, CellTiter-Fluor, 15.5 h; series mostly up to 83.3 µM. A digest of the protocol:
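Quantitative high-throughput format. HEK293T cells expressing ATAD5 fused to luciferase were plated at 2,000 cells/well and treated 15.5 hr with compound versus DMSO. Viability was determined by fluorescent live-cell protease substrate, 30 min at 37C.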

Assay [4] in a line: qHTS assay for small molecule disruptors of the mitochondrial membrane potential - cell viability (AID 720634; calls by dose curve;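 also: human HepG2 liver cancer cells; nearly all actives have a fitted effect of over 20% in size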). As to conditions: HepG2 viability, ATP luminescence (CellTiter-Glo), 1 h; series mostly up to 83.2 µM. A digest of the protocol:
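Same-well counter-screen: following the MMP dye addition, CellTiter-Glo was added to 1 hr compound-treated HepG2 cells and luminescence read after 30 min at room temperature.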

The nature of assay [5]: qHTS assay to test for compound auto fluorescence at 590 nm (red) in HepG2 cells (AID 720674). The following applies: HepG2 autofluorescence, red 540/590 nm, 1 h; series mostly up to 46 µM. A digest of the protocol: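 Fluorescence at 590 nm emission following 540 nm excitation was recorded from HepG2 wells one hour after compound transfer, with DMSO-only wells as vehicle and Rose Bengal sodium equivalency as the scale.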

The nature of assay [6]: qHTS assay to test for compound auto fluorescence at 460 nm (blue) in HEK293 cells (AID 720678). The following applies: blue autofluorescence 405/460 nm; series mostly up to 46 µM. The gist of the method:
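Triamterene serves as the blue fluorophore standard. Compound signal at 405/460 nm is read in HEK293 wells (2,000 cells, 10% dialyzed FBS) after overnight treatment at 37C.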

A short description of assay [7]: qHTS assay to test for compound auto fluorescence at 590 nm (red) in HEK293 cells (AID 720679). As to conditions: red autofluorescence 540/590 nm; series mostly up to 46 µM. A digest of the protocol: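 We plated HEK293 cells in 10% dialyzed FBS medium, let them adhere for 4-5 hr, then added 23 nL compound. Overnight at 37C and 5% CO2 preceded fluorescence measurement at 540/590nm.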

Assay [8] in a line: qHTS assay for small molecule disruptors of the mitochondrial membrane potential (AID 720635). Also: potency is read from the fitted curve at half-maximal effect. As to conditions: HepG2 mitochondrial membrane potential, Mito-MPS dye ratio; series mostly up to 83.2 µM. A digest of the protocol: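 HepG2 cells exposed to compound 1 hr at 37C, then Mito-MPS dye 30 min. Ratio read of aggregate (540/590 nm) versus monomer (490/535 nm) fluorescence.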

Assay [9] can be described thus: qHTS assay to test for compound auto fluorescence at 535 nm (green) in HepG2 cells (AID 720675). As to conditions: green autofluorescence 485/535 nm, 1 h; series mostly up to 46 µM.

For `CC/C=C\CC/C=C/C(OCC)OCC`, the Potency result in assay [1], in assay [3] and in [4] was “inactive” each time. Also, the result in [2], in [5], in assay [6] and in assay [7] was inactive.

In the case of `C=C(C)C(=O)OCCCCCCCC(C)C`, the Potency entry in [1] and in [3] was “inactive” throughout. Besides, the result in assay [2], in assay [5], in assay [6] and in assay [7] was inactive.

As for `Cc1nc2c([nH]1)c(=O)n(C)c(=O)n2Cc1ccco1`, the Potency entry in assay [1], in [3], in assay [4] and in assay [8] was “inactive” each time. Also, the outcome in assay [5], in assay [9], in assay [6] and in [7] was inactive.

For `CCc1ccc(O)c(OC)c1`, the Potency result in assay [1], in [3] and in assay [4] was “inactive” throughout. Also, the compound was classed as inactive in [2], in [5], in [9], in [6] and in assay [7].

As for `O=[N+]([O-])c1ccc(F)cc1F`, the Potency entry in [1], in [4] and in assay [8] was “inactive” throughout. Moreover, the result in assay [2], in assay [5], in assay [9], in [6] and in assay [7] was inactive.

In the case of `CCOc1ccc(C(=O)OCCN(CC)CC)cc1`, the Potency entry in assay [1] and in assay [4] was “inactive” in each case. Moreover, the compound was called inactive in assay [2], in assay [5], in [9], in assay [6] and in assay [7].

With `NCCc1cnc[nH]1`, the compound was classed as inactive in [2], in assay [5], in assay [6] and in [7]. The Potency entry in assay [3] and in assay [4] was “inactive” in each case.

On to `CC(C)(C)c1ccc(O)c(O)c1`, for which the result in [2], in [5], in [9], in [6] and in assay [7] was inactive. The Potency entry in assay [3] and in assay [4] was “inactive” in each case. In addition, the Potency in [8] is 15.9 µM (active) and 13.7 µM (active).

In the case of `CCOC(=O)Nc1ccc(NCc2ccc(F)cc2)nc1N`, the Potency entry in [1], in assay [4] and in [8] was “inactive” in each case. The outcome in assay [2], in [5], in [9] and in assay [7] was inactive.

Consider `CC(C)(C)NCCNC(C)(C)C`, for which the Potency entry in assay [1], in [3] and in [4] was “inactive” in each case. The outcome in assay [2], in assay [5], in [9], in assay [6] and in assay [7] was inactive.

With `Cc1cc(O)cc2c1O[C@](C)(CCC[C@H](C)CCC[C@H](C)CCCC(C)C)CC2`, the Potency result in assay [1], in [4] and in assay [8] was “inactive” in each case. Moreover, the outcome in assay [2], in [5], in assay [9], in assay [6] and in assay [7] was inactive.

For the compound `CO[C@]12C[C@@H](COC(=O)c3cncc(Br)c3)CN(C)[C@@H]1Cc1cn(C)c3cccc2c13`, the Potency entry in [1], in assay [4] and in assay [8] was “inactive” each time. Further, the outcome in [5], in assay [9], in [6] and in assay [7] was inactive.

In the case of `CCO/C([O-])=N/c1c[n+](N2CCOCC2)no1`, the Potency result in [1], in assay [3] and in assay [4] was “inactive” each time. The result in [2], in [5], in [6] and in assay [7] was inactive.

In the case of `COC(=O)C1=C(C)NC(C)=C(C(=O)OC)C1c1ccccc1[N+](=O)[O-]`, the Potency entry in assay [1] and in [4] was “inactive” throughout. Moreover, the compound was classed as inactive in assay [2], in [5], in assay [9], in assay [6] and in [7]. The Potency entry in [8] was “inactive and 61.2 µM (active)”.

Regarding `CCCC(=O)O[C@]1(C(=O)CO)CC[C@H]2[C@@H]3CCC4=CC(=O)CC[C@]4(C)[C@H]3[C@@H](O)C[C@@]21C`, the Potency entry in assay [3] and in assay [4] was “inactive” each time. Also, the compound was called inactive in [5], in assay [9], in assay [6] and in [7].

Consider `CN(C)CCCN1c2ccccc2CCc2ccc(Cl)cc21`, for which the outcome in assay [2], in [5], in assay [9], in [6] and in assay [7] was inactive. Also, the Potency result in assay [4] was “inactive”.

In the case of `CC(=O)OCC(CCn1cnc2cnc(N)nc21)COC(C)=O`, the Potency result in assay [1], in [4] and in [8] was “inactive” throughout. The compound was called inactive in [2], in assay [5], in [9], in [6] and in assay [7].

In the case of `C=COCC1CCC(CO)CC1` (stereo not drawn), the Potency entry in [1], in assay [4] and in assay [8] was “inactive” in each case. Besides, the compound was called inactive in [2], in assay [5], in [9], in [6] and in assay [7].

`c1cnc(N2CCN(Cc3ccc4c(c3)OCO4)CC2)nc1`: the Potency entry in assay [1], in [4] and in assay [8] was “inactive” each time. For the same compound, the outcome in assay [2], in [5], in assay [9], in [6] and in assay [7] was inactive.

For `O=Cc1cccc([N+](=O)[O-])c1`, the Potency entry in assay [1] and in [4] was “inactive” throughout. In addition, the call in [2], in assay [5], in assay [6] and in assay [7] was inactive.

As to `C[C@H](NC(CCc1ccccc1)C(=O)O)C(=O)N1CCC[C@H]1C(=O)O` (stereo partly drawn), the Potency entry in [1], in [3], in assay [4] and in assay [8] was “inactive” each time. Further, the result in [5], in [9], in assay [6] and in assay [7] was inactive.
